Calls of active or inactive are those of the source. Unless noted, the rule behind the calls is not given here.
Legend:
[1] = tested on: XIP peptide (Xip251-270) binding; assay: XIP fragment 251-270 binding compounds – biochemical, small-molecule microarray, fluorescence 635/667 nm, 0.1 µg/mL protein, primary screen (AID 1182); settings: fluorescent protein binding, 635 nm, higher = more signal, called active from +8 up or from −8 down
[2] = tested on: XIP peptide (Xip251-270); assay: compounds binding XIP fragment 251-270 – biochemical, small-molecule microarray, fluorescence 635/667 nm, 0.5 µg/mL protein, primary screen (AID 1183); settings: fluorescence 635 nm, higher = more signal
[3] = blood-stage malaria parasite viability loss – strain 3D7, DAPI fluorescence, 100 nL, primary screen (AID 1184);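 note: parasites grown inside human red blood cells in medium with human serum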; settings: P. falciparum 3D7 growth, 3 d, higher = more signal
[4] = biological target: Homeobox protein Hox-A13 (Mus musculus) (UniProt Q62424); assay: disruptors of Hoxa13 oligonucleotide interaction – biochemical, fluorescence polarization, labeled oligonucleotide, primary screen (AID 1185); settings: Hoxa13:DNA binding, 15 min, higher = more signal, called active from +8 up or from −8 down
[5] = blockers of DNA damage checkpoint Chk1 activation – imaging, HeLa, hydroxyurea, phospho-Chk1 antibody, percent positive cells, primary screen (AID 1186); settings: hydroxyurea-induced phospho-Chk1 immunofluorescence imaging, higher = more signal
[6] = blockers of DNA damage checkpoint Chk1 activation – imaging, HeLa, hydroxyurea, phospho-Chk1 nuclear intensity, primary screen (AID 1187); settings: hydroxyurea-induced phospho-Chk1 immunofluorescence imaging, higher = more signal

Sequence of Homeobox protein Hox-A13 (Mus musculus) (Q62424 whole entry, looked up): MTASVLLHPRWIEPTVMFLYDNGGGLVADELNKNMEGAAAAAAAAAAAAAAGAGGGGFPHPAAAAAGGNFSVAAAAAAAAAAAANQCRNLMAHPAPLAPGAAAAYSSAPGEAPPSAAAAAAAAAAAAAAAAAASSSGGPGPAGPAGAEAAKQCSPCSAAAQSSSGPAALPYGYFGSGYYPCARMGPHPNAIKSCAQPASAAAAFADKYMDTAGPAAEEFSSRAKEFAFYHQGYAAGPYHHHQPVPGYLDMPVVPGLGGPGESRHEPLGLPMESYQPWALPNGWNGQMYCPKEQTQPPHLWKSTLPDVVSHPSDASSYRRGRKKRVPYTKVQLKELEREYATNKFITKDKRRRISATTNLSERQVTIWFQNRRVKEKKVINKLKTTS

SMILES	composite z-score [1]	composite z-score [2]	z-score [3]	z-score [4]	z-score [5]	z-score [6]
COCCOC(=O)N1C(=O)[C@@]2(c3cc(C#CCC(C(=O)OC)C(=O)OC)ccc31)[C@H](c1ccc(O)cc1)N1[C@H](c3ccccc3)[C@H](c3ccccc3)OC(=O)[C@H]1[C@@H]2C(=O)Nc1nc2ccccc2s1	1.49 (inactive)	0.853	-1.43	-2.2 (inactive)	0.03 (inactive)	0.0087 (inactive)
CCOC(=O)C1=CC[C@@H](c2ccc(OC)cc2)N(S(=O)(=O)c2ccc(C)cc2)[C@H]1CC	0.441 (inactive)	0.463	-2.03	-0.507 (inactive)	-0.819 (inactive)	-0.599 (inactive)
COCCOC(=O)N1C(=O)[C@@]2(c3cc(C#CCCO)ccc31)[C@H](C(N)=O)[C@H]1C(=O)O[C@H](c3ccccc3)[C@H](c3ccccc3)N1[C@@H]2c1ccccc1OCCO	1.47 (inactive)	0.832	-1.31	-3.88 (inactive)	0.0461 (inactive)	-0.303 (inactive)
COc1ccc(C(O)C2C=CC3C(=O)NC(=O)C3N2Nc2ccc(Cl)cc2Cl)c2ccccc12 (configuration not stated)	1.62 (inactive)	0.687	-0.605	-2.99 (inactive)	-0.0602 (inactive)	0.175 (inactive)
Cc1ccccc1C(O)C1C=CC2C(=O)N(c3ccccc3)C(=O)C2N1Nc1ccccc1 (configuration not stated)	0.766 (inactive)	0.889	-0.189	-2.86 (inactive)	-1.2 (inactive)	-1.11 (inactive)
CCCc1cc2c(n1CCc1ccc(Cl)cc1)C(C)C1CN(C(=O)c3ccccc3)C(C)(C(=O)OC)C21 (configuration not stated)	-0.573 (inactive)	0.201	-1.18	-5.05 (inactive)	0.853 (inactive)	0.692 (inactive)
COC(=O)C1(Cc2ccccc2)C=C2C(=C(C)C(=O)C2C)CN1 (configuration not stated)	-0.217 (inactive)	0.943	0.235	-5.82 (inactive)	0.0869 (inactive)	0.244 (inactive)
CCOC(=O)C[C@H]1[C@H](OC(=O)Cc2ccc3c(c2)OCO3)[C@@H](NC(=O)Cc2ccc(OC)cc2)c2cc(OCCCO)ccc2N1C(=O)Cc1ccc(OC)cc1	-0.0299 (inactive)	0.678	-1.99	-1.76 (inactive)	-1.33 (inactive)	-1.19 (inactive)
O=C1N(CCS(=O)(=O)c2ccccc2)c2ccccc2C[C@]12N=C(c1ccc(OCCCO)cc1)O[C@@H]2c1ccccc1	0.412 (inactive)	0.811	-2.3	-4.51 (inactive)	-0.36 (inactive)	-0.357 (inactive)
C=C(CCCC)/C(=C/C[C@H](OC(C)=O)c1cccc(OCCO)c1)c1cnc2ccccc2c1	-0.0697 (inactive)	0.0014	-2.57	-4.01 (inactive)	-0.549 (inactive)	-0.761 (inactive)
COC(=O)[C@@]1(Cc2ccc(OC)cc2)[C@H]2c3cc(C(=O)N4CCCC4)n(CCn4cc([N+](=O)[O-])nc4C)c3C[C@H]2CN1C(=O)c1ccccc1	1.13 (inactive)	0.359	-1.73	-2.67 (inactive)	1.65 (inactive)	1.22 (inactive)
C=CCC(OC(C)=O)[C@@H]1[C@@H](N(Cc2ccc(-c3cccc(C(F)(F)F)c3)o2)C(=O)c2ccc(-c3ccccc3)cc2)c2cc(OCCCO)ccc2N1C(=O)c1ccc2ccccc2c1 (some centres not stated)	0.405 (inactive)	-0.378	-1.26	-1.43 (inactive)	0.366 (inactive)	0.766 (inactive)
NC(=O)N1C(=O)C2C(C1=O)C1C=C(CCCO)C2C(C2CC2)N1Cc1sc2ccccc2c1Cl (configuration not stated)	0.632 (inactive)	0.692	-0.672	-4.04 (inactive)	-0.273 (inactive)	-0.171 (inactive)
CCCC=C(CCC)[C@@H](NC(=O)c1ccc(C(F)(F)F)cc1)c1ccc(C(F)(F)F)cc1	0.237 (inactive)	0.541	-0.702	-3.88 (inactive)	-0.136 (inactive)	-0.377 (inactive)
COc1cc(C(O)C2C=CC3C(=O)N(c4ccccc4)C(=O)C3N2Nc2ccccc2F)cc(OC)c1OC (configuration not stated)	0.283 (inactive)	0.737	-0.267	-4.84 (inactive)	0.409 (inactive)	-0.477 (inactive)
COC(=O)[C@@]1(Cc2ccc(F)cc2)[C@H]2c3cc(C(=O)N4CCCC4)n(Cc4cc(F)cc5c4OCOC5)c3C[C@H]2CN1C(=O)c1ccccc1	0.602 (inactive)	0.53	-1.6	-4.07 (inactive)	-0.142 (inactive)	-0.121 (inactive)
CC(C)NC(=O)[C@@]1(C)c2ccccc2C(=O)N(Cc2ccccc2)[C@H]1c1ccc(CO)cc1	0.0062 (inactive)	0.875	-0.321	-2.37 (inactive)	-0.471 (inactive)	-0.429 (inactive)

Reference: PubChem BioAssay
